Results as given in PubChem BioAssay AID738 (SRMLSC, 2007).
In all, about 98,000 compounds went through this assay and about 4,900 (5%) were called active. Many of the other results were omitted from the sample, so actives are more common in it than they were. A number with no mark means an inactive call. No stated cut-off is given here; in the data, active means inhibition above about 30%; inactive means the rest.

Experiment: growth inhibition of yeast control strain, primary screen, counter-screen for post-Golgi transport modulator project (AID 738)
Conditions: efflux-deficient yeast background strain, growth absorbance A615, 16 h; at 10 µM; hits give high values

| SMILES | inhibition |
| --- | --- |
| O=C(O)c1ccccc1-c1ccccc1C(=O)Nc1cccc2ccccc12 | 9.42% |
| COc1cnc(SCc2ccc(Cl)c(Cl)c2)nc1Cl | 16.9% |
| O=C(CSc1nnc(-c2ccco2)n1Cc1ccccc1)NC(=O)NCc1ccco1 | -1.05% |
| O=C(Nc1ccc2c(c1)OCCO2)c1ccc(Cl)c(S(=O)(=O)N2CCCCC2)c1 | 7.53% |
| CCCOc1ccccc1C1CC(=O)Nc2cc3c(cc21)OCO3 (stereo not drawn) | 34.1% (active) |
| CCOc1c2ccc(C(=O)NCc3ccc4c(c3)OCO4)cc2nn1C | 24.1% |
| CCN1CCC(=NNC(=O)c2ccc(C)c([N+](=O)[O-])c2)CC1 | 3.82% |
| CC1(C)CC(=O)C2=C(C1)N=C1SCCC(=O)N1C2c1ccc(C(F)(F)F)cc1 (stereo not drawn) | 10.4% |
| O=C1c2ccccc2C(=O)c2c1cccc2N1CCN(CCO)CC1 | 9.4% |
| COC(=O)CN(C(=S)Nc1ccc(Cl)cc1)C1CC(=O)N(c2ccc(OC)cc2)C1=O (stereo not drawn) | 7.41% |
| Cc1cccc(NC(=O)CSc2nnc(NC(=O)CN3CCOCC3)s2)c1 | -6.56% |
| O=C(Cn1cncn1)N/N=C/c1c2ccccc2cc2ccccc12 | -2.2% |
| O=C(CCn1c(=O)[nH]c2ccccc2c1=O)NCCCN1CCN(c2cccc(Cl)c2)CC1 | 1.72% |
| CC(C)Cn1c(CN(Cc2ccccc2)Cc2ccccc2)nc2c1c(=O)n(C)c(=O)n2C | 33.1% (active) |
| Fc1ccc(-n2c(Cc3ccccc3)nnc2SCc2nc(-c3ccc(Cl)cc3)no2)cc1 | 46.4% (active) |
| CCOC(=O)N1CCN(C(=O)C2CCN(c3ncnc4c3sc3cccc(F)c34)CC2)CC1 | 2.07% |
| COc1ccc(NC(=O)Nc2ccc3nsnc3c2)cc1 | -5.25% |
| O=C(NC1=NCCS1)[C@H](Cc1ccccc1)N1C(=O)c2ccccc2C1=O | -1.98% |
| COCCOC(=O)C1=C(C)NC(=O)NC1c1ccc(Cl)cc1 (stereo not drawn) | 2.51% |
| Nc1ccc(C(=O)OCC(=O)NC2CCCc3ccccc32)cc1[N+](=O)[O-] (stereo not drawn) | 16.1% |
| O=C(CCOc1ccccc1)NCc1ccccc1 | 39.4% (active) |

| SMILES | inhibition |
| --- | --- |
| Cc1ccc(C(=O)c2c(NC(=O)c3ccccc3)sc(C)c2C)cc1 | 4.53% |
| CCOC(=O)C1(S(=O)(=O)c2ccc(Cl)cc2)CCN(Cc2ccccc2)CC1 | 4.55% |
| COC(=O)c1cc(NC(=O)C2C3C=CC(C3)C2C(=O)O)cc(C(=O)OC)c1 (stereo not drawn) | 6.4% |
| CCOC(=O)C1Sc2[nH]c(=O)sc2C(c2ccc(Cl)cc2)C1C(=O)OCC (stereo not drawn) | 12% |
| COCCCNC(=O)C1CC(=O)N(CCc2ccccc2)C1 (stereo not drawn) | 5.92% |
| O=c1c2ccccc2nc2n1C(CSCc1cccc(C(F)(F)F)c1)CS2 (stereo not drawn) | 4.97% |
| COc1ccccc1N1CCN(CCCCOc2ccc(F)cc2)CC1 | -0.55% |
| CCOC(=O)C1CN(S(=O)(=O)c2ccc(F)cc2)C1 | -2.08% |
| O=C1CCN(C(=O)Nc2ccccc2)N1 | 1.84% |
| O=C1CC(c2ccccc2)C(=O)N1c1cccc(O)c1 (stereo not drawn) | 47.5% (active) |
| O=C(COC(=O)c1n[nH]c2ccccc12)NCc1ccccc1 | 4.29% |
| C=C(C)COc1ccc(-c2n[nH]c(C)c2-c2ccccc2OC)c(O)c1 | 7.96% |
| CCOC(=O)c1ccc(NC(=O)CSc2ncccn2)cc1 | 31.1% (active) |
| COc1ccccc1-n1nnnc1S(=O)(=O)Cc1ccc(Cl)cc1 | 32.4% (active) |
| Cc1cc(C)cc(NS(=O)(=O)c2ccc(Oc3ncc(C(F)(F)F)cc3Cl)cc2)c1 | 33% (active) |
| C/C(=N\NC(=O)c1ccccc1C)c1ccc(N2CCOCC2)cc1 | -0.44% |
| COC(=O)c1[nH]c2cccc(C)c2c1NC(=O)CN1CCCc2ccccc21 | 19.7% |
| Cc1cc(C)n2nc(C(=O)NC(C)(C)C)nc2n1 | 4.47% |
| CS(=O)(=O)c1sc2nc(-c3ccccc3)cc(-c3ccccc3)c2c1N | 10.9% |
| CCOC(=O)c1c(C2CC2)csc1NC(=O)CSCc1c(C)noc1C | 23.3% |
| COc1cccc(NC(=O)c2nn(C34CC5CC(CC(C5)C3)C4)cc2[N+](=O)[O-])c1 | 26.5% |

| SMILES | inhibition |
| --- | --- |
| CCC(C)(C)n1nnnc1C(c1cccs1)N1CCN(Cc2ccccc2)CC1 (stereo not drawn) | 3.99% |
| CCOC(=O)c1cnc(-c2ccccc2)nc1Oc1ccc(C)cc1 | 4.35% |
| CCCn1nnnc1NC(=O)COc1ccc(Cl)cc1C | 4.96% |
| N#CC1=C(N)Oc2c(sc3ccccc23)C1c1ccco1 (stereo not drawn) | 13.9% |
| CCOc1ccc(S(=O)(=O)Nc2nc3cc(OC)ccc3s2)cc1 | 2.89% |
| COC(=O)NC1(C(F)(F)F)NC(=O)N(C2CCCCC2)C1=O (stereo not drawn) | -7.51% |
| Cc1ccc(N2C(=O)CC(Sc3ncn[nH]3)C2=O)cc1 (stereo not drawn) | -0.63% |
| Cc1cccc(OCc2nnc(SCn3nnc4ccccc4c3=O)o2)c1 | 36.4% (active) |
| O=C(O)c1cnn2c(C(F)(F)F)cc(-c3ccccc3)nc12 | -4.57% |
| Cc1ccc(-c2noc(CSc3nnc(-c4ccccc4)n3C)n2)cc1 | 22.3% |
| O=C(CSc1nc(-c2ccco2)cc(C(F)(F)F)n1)NCc1cccs1 | 8.94% |
| Nc1ccc(Oc2ccc(Cl)cc2)cc1 | 10% |
| COc1ccc2[nH]c(=O)c(CN(Cc3nnnn3CCc3ccccc3)CC3CCCO3)cc2c1 (stereo not drawn) | 5.93% |
| Cn1c(=O)n(C)c2cc(S(=O)(=O)N3CCCc4ccccc43)ccc21 | -3.51% |
| COc1ccccc1NC(=S)NC(=O)C(C)C | 12.3% |
| COc1ccccc1N(C)S(=O)(=O)c1ccc(C(=O)N2CCC(C(N)=O)CC2)cc1 | 1.96% |
| CCN(Cc1cc2cc(C)ccc2[nH]c1=O)S(=O)(=O)c1ccccc1 | 32.2% (active) |
| Cc1nc(Nc2ccc3c(c2)OCCO3)c2nnn(Cc3ccccc3Cl)c2n1 | 57.3% (active) |
| CCCCCCn1c(SCC(=O)c2ccccc2)nc2c1c(=O)[nH]c(=O)n2C | 12.4% |
| Cc1nnc(SCC(=O)N/N=C/c2cn(-c3ccccc3)nc2-c2ccc(F)cc2)n1-c1ccccc1 | 4.61% |
| Cc1c(-c2ccccc2)nc(N)c(C#N)c1-c1cccs1 | 15% |
